Assay results published in PubChem BioAssay (NCI).
This is part of a sample that, as a whole, favours compounds with a hit. Of some 79,000 tested, about 15% had one in any assay. Values without a mark were called inactive. Calls of active or inactive are those of the source. Rule as the data show it: active = growth inhibition above about 70%; inactive = the rest.

Assay: NCI Yeast Anticancer Drug Screen. Data for the mec2-1 strain (AID 157)
Conditions: S. cerevisiae mec2-1 strain, at 50.0 µM (retest, dose inferred, filed as 5.0), hits give high values
In short: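 Cells of the genetically defined mec2-1 yeast strain are incubated with test compound. Inhibition of growth is calculated against vehicle-treated controls.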
For `CCCCCCCCCCCCCCCC1=NCCN1C`, the growth inhibition was 100% (active).
`C=CCNC(=O)c1ccccc1C(=O)O` showed a growth inhibition of 1%.
In the case of `O=C(Nc1ccc(Cl)cc1Cl)OC(Cn1cncn1)c1ccc(Cl)cc1Cl` (stereo not given), the growth inhibition is reported as 67%.
In the case of `CC1=C(C)CC2C(=O)C(C(O)CC(C)C)=CC(=O)C2C1` (stereo not given), the growth inhibition is reported as 91% (active).
For `BrCc1ccccc1C[P+](c1ccccc1)(c1ccccc1)c1ccccc1`, the growth inhibition was 99% (active).
In the case of `Cc1cn(C(C#N)=C(C#N)C#N)c2ccccc12`, the growth inhibition is reported as 11%.
With `O=C1OCCCOC(=O)c2cc(ccc2O)OCC#CC#CCOc2ccc(O)c1c2` the growth inhibition was 19%.
In the case of `O=[N+]([O-])c1cc2ccc(O)cc2c2ccccc12`, the growth inhibition is reported as 85% (active).
In the case of `COc1cc2c(oc(=O)c3cc(C)cc(OC)c32)c2c(C3OC(C)C(O)C(C)(O)C3O)ccc(O)c12` (stereo not given), the growth inhibition is reported as 97% (active).
For `Oc1c(Cl)cc(Cl)c(Cc2c(Cl)cc(Cl)c(O)c2Cl)c1Cl`, the growth inhibition was 98% (active).
In the case of `N#CI1OC(C(F)(F)F)(C(F)(F)F)c2ccccc21`, the growth inhibition is reported as 99% (active).
`c1ccc2c(c1)[nH]c1c[n+]3c(c[n+]12)[nH]c1ccccc13` gave a growth inhibition of 47%.
In the case of `CC1Cc2cc(O)c(O)cc2-c2cc(O)c(O)cc2CC1C` (stereo not given), the growth inhibition is reported as 89% (active).
With `COc1ccc(C2c3cc4c(cc3OC(C)(O)C2C)OCO4)cc1` (stereo not given) the growth inhibition was 94% (active).
For `Cc1ccc(C2(O)CC(c3ccc([N+](=O)[O-])o3)=NN2C(=O)COc2ccc(Cl)cc2)cc1` (stereo not given), the growth inhibition was 29%.
`CCO[Si](CC)(OCC)OCC` showed a growth inhibition of -3%.
With `C/C=C(/CCC1NCCC2c3ccccc3NC12)[Si](C)(C)C` (stereo not given) the growth inhibition was 8%.
With `O=C(CBr)N1c2ccccc2Sc2ccc3ccccc3c21` the growth inhibition was 99% (active).
In the case of `CC(C)(C)CC(C)(C)N[P+](NC(C)(C)CC(C)(C)C)(NC(C)(C)CC(C)(C)C)NC(C)(C)CC(C)(C)C`, the growth inhibition is reported as 99% (active).
For `COc1ccc(/C=C/c2ccnnc2)c(OC)c1OC`, the growth inhibition was 8%.
Compound `O=Cc1cc(-c2ccccc2)n(-c2ccccc2)c1-c1ccccc1` has a growth inhibition of -3%.
`CC(=O)Oc1ccc(/C=C/c2ccncc2)cc1` gave a growth inhibition of -33%.
`OC(c1ccccc1)(c1ccccc1)c1ccc[cH-]1.OC(c1ccccc1)(c1ccccc1)c1ccc[cH-]1.[Fe+2]` gave a growth inhibition of -1%.
For `O=C1C=CC(=O)N1c1ccc(Cl)cc1Br`, the growth inhibition was 44%.
In the case of `Cc1c(N)nc(C2CC(=O)N2CC(N)C(N)=O)nc1C(=O)NC(C(=O)NC(C)C(O)C(C)C(=O)NC(C(=O)NCCc1nc(-c2nc(C(=O)NCCNCC(C)O)cs2)cs1)C(C)O)C(OC1OC(CO)C(O)C(O)C1OC1OC(CO)C(O)C(OC(N)=O)C1O)c1cnc[nH]1` (stereo not given), the growth inhibition is reported as 99% (active).
For `CNC(=S)/N=c1/sc([N+](=O)[O-])c(C)n1C`, the growth inhibition was 0%.
Work on `O=c1c2ccccc2ncn1Cc1ccccc1[N+](=O)[O-]` yielded a growth inhibition of 7%.
For `Cc1nn(C(=O)c2ccncc2)c(C)c1N=Nc1ccccc1[N+](=O)[O-]`, the growth inhibition was 93% (active).
With `CCC[CH2][Ge]([CH2]CCC)([CH2]CCC)[O]C(=O)C(OC(C)=O)c1ccccc1` (stereo not given) the growth inhibition was 85% (active).
In the case of `Nc1ccc2c(c1)[nH]c(=O)c1cc(Cl)c(Cl)cc12`, the growth inhibition is reported as 60%.
In the case of `CCCCCCCCCCCCSC1=C(N)C(=O)c2ccccc2C1=O`, the growth inhibition is reported as 3%.
With `CCC(C)(C)c1ccc(OCCO)c([N+](=O)[O-])c1` the growth inhibition was 71% (active).
In the case of `C/C(=N/O)c1cccc(C(F)(F)F)c1`, the growth inhibition is reported as -58%.
`CCCCCCN(S(=O)(=O)c1ccc([N+](=O)[O-])cc1)S(=O)(=O)c1ccc([N+](=O)[O-])cc1` showed a growth inhibition of 51%.
Work on `N#CC1=C(N)OC(c2ccccc2)=C(C#N)C1c1ccccc1[N+](=O)[O-]` (stereo not given) yielded a growth inhibition of 8%.
Compound `COC1CCCCC1C(=O)C(C#N)C1CCCCC1C1CCCCC1` (stereo not given) has a growth inhibition of -6%.
For `COCCOC1=C(Cl)C(=O)c2c(O)ccc(O)c2C1=O`, the growth inhibition was 98% (active).
In the case of `NC(CSSCC(N)C(=O)Nc1ccc2ccccc2c1)C(=O)Nc1ccc2ccccc2c1` (stereo not given), the growth inhibition is reported as 100% (active).
With `CSc1c(S(C)=O)c2ccccc2n1C` (stereo not given) the growth inhibition was 27%.
`CCCCCCCCCCCCCCCCNCCCCCCCC(=O)O` gave a growth inhibition of 49%.

Same assay, conditions: S. cerevisiae mec2-1 strain, at 50.0 µM, hits give high values
In the case of `CCCCCCCCCCCCCCCC1=NCCN1C`, the growth inhibition is reported as 99.5% (active).
With `C=CCNC(=O)c1ccccc1C(=O)O` the growth inhibition was 36.6%.
In the case of `O=C(Nc1ccc(Cl)cc1Cl)OC(Cn1cncn1)c1ccc(Cl)cc1Cl` (stereo not given), the growth inhibition is reported as 91.4% (active).
With `CC1=C(C)CC2C(=O)C(C(O)CC(C)C)=CC(=O)C2C1` (stereo not given) the growth inhibition was 98.5% (active).
For `BrCc1ccccc1C[P+](c1ccccc1)(c1ccccc1)c1ccccc1`, the growth inhibition was 90.7% (active).
For `Cc1cn(C(C#N)=C(C#N)C#N)c2ccccc12`, the growth inhibition was 22.5%.
For `O=C1OCCCOC(=O)c2cc(ccc2O)OCC#CC#CCOc2ccc(O)c1c2`, the growth inhibition was 8.75%.
For `O=[N+]([O-])c1cc2ccc(O)cc2c2ccccc12`, the growth inhibition was 94.2% (active).
In the case of `COc1cc2c(oc(=O)c3cc(C)cc(OC)c32)c2c(C3OC(C)C(O)C(C)(O)C3O)ccc(O)c12` (stereo not given), the growth inhibition is reported as 89.3% (active).
Compound `Oc1c(Cl)cc(Cl)c(Cc2c(Cl)cc(Cl)c(O)c2Cl)c1Cl` has a growth inhibition of 3.5%.
In the case of `N#CI1OC(C(F)(F)F)(C(F)(F)F)c2ccccc21`, the growth inhibition is reported as 92.2% (active).
`c1ccc2c(c1)[nH]c1c[n+]3c(c[n+]12)[nH]c1ccccc13` showed a growth inhibition of 5.45%.
With `CC1Cc2cc(O)c(O)cc2-c2cc(O)c(O)cc2CC1C` (stereo not given) the growth inhibition was 83.8% (active).
In the case of `COc1ccc(C2c3cc4c(cc3OC(C)(O)C2C)OCO4)cc1` (stereo not given), the growth inhibition is reported as 95.4% (active).
Work on `Cc1ccc(C2(O)CC(c3ccc([N+](=O)[O-])o3)=NN2C(=O)COc2ccc(Cl)cc2)cc1` (stereo not given) yielded a growth inhibition of 51.9%.
For `CCO[Si](CC)(OCC)OCC`, the growth inhibition was 4.4%.
For `C/C=C(/CCC1NCCC2c3ccccc3NC12)[Si](C)(C)C` (stereo not given), the growth inhibition was 7.15%.
With `O=C(CBr)N1c2ccccc2Sc2ccc3ccccc3c21` the growth inhibition was 90.7% (active).
For `CC(C)(C)CC(C)(C)N[P+](NC(C)(C)CC(C)(C)C)(NC(C)(C)CC(C)(C)C)NC(C)(C)CC(C)(C)C`, the growth inhibition was 88.3% (active).
In the case of `COc1ccc(/C=C/c2ccnnc2)c(OC)c1OC`, the growth inhibition is reported as 79.5% (active).
For `O=Cc1cc(-c2ccccc2)n(-c2ccccc2)c1-c1ccccc1`, the growth inhibition was 22.2%.
`CC(=O)Oc1ccc(/C=C/c2ccncc2)cc1` showed a growth inhibition of 44%.
`OC(c1ccccc1)(c1ccccc1)c1ccc[cH-]1.OC(c1ccccc1)(c1ccccc1)c1ccc[cH-]1.[Fe+2]` showed a growth inhibition of 9.45%.
For `O=C1C=CC(=O)N1c1ccc(Cl)cc1Br`, the growth inhibition was 94.3% (active).
With `Cc1c(N)nc(C2CC(=O)N2CC(N)C(N)=O)nc1C(=O)NC(C(=O)NC(C)C(O)C(C)C(=O)NC(C(=O)NCCc1nc(-c2nc(C(=O)NCCNCC(C)O)cs2)cs1)C(C)O)C(OC1OC(CO)C(O)C(O)C1OC1OC(CO)C(O)C(OC(N)=O)C1O)c1cnc[nH]1` (stereo not given) the growth inhibition was 93.3% (active).
`CNC(=S)/N=c1/sc([N+](=O)[O-])c(C)n1C` showed a growth inhibition of 12.5%.
For `O=c1c2ccccc2ncn1Cc1ccccc1[N+](=O)[O-]`, the growth inhibition was -9.1%.
`Cc1nn(C(=O)c2ccncc2)c(C)c1N=Nc1ccccc1[N+](=O)[O-]` showed a growth inhibition of 20.6%.
With `CCC[CH2][Ge]([CH2]CCC)([CH2]CCC)[O]C(=O)C(OC(C)=O)c1ccccc1` (stereo not given) the growth inhibition was 75.2% (active).
For `Nc1ccc2c(c1)[nH]c(=O)c1cc(Cl)c(Cl)cc12`, the growth inhibition was 40.4%.
For `CCCCCCCCCCCCSC1=C(N)C(=O)c2ccccc2C1=O`, the growth inhibition was 11.1%.
Work on `CCC(C)(C)c1ccc(OCCO)c([N+](=O)[O-])c1` yielded a growth inhibition of 0.1%.
For `C/C(=N/O)c1cccc(C(F)(F)F)c1`, the growth inhibition was 14.3%.
For `CCCCCCN(S(=O)(=O)c1ccc([N+](=O)[O-])cc1)S(=O)(=O)c1ccc([N+](=O)[O-])cc1`, the growth inhibition was 73.7% (active).
Compound `N#CC1=C(N)OC(c2ccccc2)=C(C#N)C1c1ccccc1[N+](=O)[O-]` (stereo not given) has a growth inhibition of 38.1%.
For `COC1CCCCC1C(=O)C(C#N)C1CCCCC1C1CCCCC1` (stereo not given), the growth inhibition was 95.5% (active).
In the case of `COCCOC1=C(Cl)C(=O)c2c(O)ccc(O)c2C1=O`, the growth inhibition is reported as 90.7% (active).
With `NC(CSSCC(N)C(=O)Nc1ccc2ccccc2c1)C(=O)Nc1ccc2ccccc2c1` (stereo not given) the growth inhibition was 91.7% (active).
Work on `CSc1c(S(C)=O)c2ccccc2n1C` (stereo not given) yielded a growth inhibition of -13.2%.
`CCCCCCCCCCCCCCCCNCCCCCCCC(=O)O` showed a growth inhibition of 35.2%.
